# In the supplement of paper PMC6555819:
# Tests used:
# Experiment in all cases: PBM binding z-score (relative to random genomic background probes); higher = stronger binding; sequences stand for … in GC…GCGATTGACAGCGTAGAATGAAGG
# [1] = tested on: FXR:RXRa (NR concentration 270 nM, RXRa partner concentration 90 nM)
# How it was run: (§1)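 Binding z-scores were set against random background probes. The data came from custom Agilent 4×180K protein-binding microarrays carrying double-stranded probes with 34-nt variable regions, incubated 1 h with ligand-free nuclear receptor dimers. Partner-specific antibodies detected binding, and scanned fluorescence was regression-normalized.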
# [2] = tested on: LXRa:RXRa (NR concentration 270 nM, RXRa partner concentration 90 nM)
# How it was run: as §1
# [3] = tested on: LXRa homodimer (NR concentration 270 nM)
# How it was run: as §1
# [4] = tested on: LXRb:RXRa (NR concentration 270 nM, RXRa partner concentration 90 nM)
# How it was run: as §1
# [5] = tested on: LXRb homodimer (NR concentration 270 nM)
# How it was run: as §1
# [6] = tested on: PPARa:RXRa (NR concentration 270 nM, RXRa partner concentration 90 nM)
# How it was run: as §1
# [7] = tested on: PPARg:RXRa (NR concentration 180 nM, RXRa partner concentration 90 nM)
# How it was run: as §1
# [8] = tested on: PPARg:RXRa 270nM:90nM, anti-RXR (NR concentration 270 nM, RXRa partner concentration 90 nM)
# How it was run: as §1
# [9] = tested on: PPARg:RXRa 30nM:10nM, anti-RXR (NR concentration 30 nM, RXRa partner concentration 10 nM)
# How it was run: as §1
# [10] = tested on: PPARg:RXRa 90nM:30nM, anti-RXR (NR concentration 90 nM, RXRa partner concentration 30 nM)
# How it was run: as §1
# [11] = tested on: PPARg:RXRa DBDmut IVT, anti-RXR (DBD mutation: RXRa K156A/R161A, NR concentration 270 nM, RXRa partner concentration 90 nM)
# How it was run: as §1
# [12] = tested on: PPARg:RXRa IVT, anti-PPARg (NR concentration 270 nM, RXRa partner concentration 90 nM)
# How it was run: as §1
# [13] = tested on: PPARg DBDmut:RXRa IVT, anti-PPARg (DBD mutation: PPARg1 K132A/R137A, NR concentration 270 nM, RXRa partner concentration 90 nM)
# How it was run: as §1
# [14] = tested on: PPARg DBDmut IVT, anti-PPARg (DBD mutation: PPARg1 K132A/R137A, NR concentration 270 nM)
# How it was run: as §1
# [15] = tested on: PPARg homodimer (NR concentration 180 nM)
# How it was run: as §1
# [16] = tested on: PXR:RXRa (NR concentration 270 nM, RXRa partner concentration 90 nM)
# How it was run: as §1
# [17] = tested on: PXR homodimer (NR concentration 270 nM)
# How it was run: as §1
# [18] = tested on: RARa:RXR (NR concentration 270 nM, RXRa partner concentration 90 nM)
# How it was run: as §1
# [19] = tested on: RARa homodimer (NR concentration 270 nM)
# How it was run: as §1
# [20] = tested on: RARb:RXRa (NR concentration 270 nM, RXRa partner concentration 90 nM)
# How it was run: as §1
Sequence,PBM binding z-score [1],PBM binding z-score [2],PBM binding z-score [3],PBM binding z-score [4],PBM binding z-score [5],PBM binding z-score [6],PBM binding z-score [7],PBM binding z-score [8],PBM binding z-score [9],PBM binding z-score [10],PBM binding z-score [11],PBM binding z-score [12],PBM binding z-score [13],PBM binding z-score [14],PBM binding z-score [15],PBM binding z-score [16],PBM binding z-score [17],PBM binding z-score [18],PBM binding z-score [19],PBM binding z-score [20]
AGTCAAAGTTCAACTAGGTAACGTAAGATATGCT,7.15,6.16,4.88,4.22,1.72,5.32,7.34,6.67,4.2,6.24,1.28,4.36,2.11,1.11,3.26,5.04,3.96,4.28,2.01,5.16
ATCTCTAGGTAAAGATAGCTCAGTGAATGCAAAT,-0.126,-0.286,-0.237,-0.258,0.316,-0.203,0.422,0.32,0.153,0.317,1.84,1.53,1.58,0.349,0.00125,-0.537,-0.0577,-0.292,0.787,-0.195
CCGAGTAGGTTATGGGGCATTCAGGCAACGGTGA,0.255,0.351,-0.0528,0.508,-0.322,2.11,3.48,4.31,2.03,3.91,3.19,3.21,-0.378,0.039,0.874,-0.0382,0.0489,0.571,0.139,0.99
GTACAAAGGTGAATAGGTCGTTGATGAGTAGGCG,2.27,2.19,0.326,1.78,-0.0357,4.09,4.55,4.78,2.17,4.03,2.92,4.14,1.72,0.526,2.64,2.15,0.501,3.42,1.23,3.49
TGAATGAGGTTATAAGATCAGAGAACGTTGCAAA,1.28,1.23,-0.332,0.897,-0.296,2.62,1.45,1.83,1.04,1.35,0.837,1.71,0.635,0.498,0.196,0.687,-0.71,1.18,-0.143,0.975
GATACAGGGCCAGCTAGAGGCCAGAGTATGGAAA,-0.612,-0.872,-0.883,-1.08,-1.43,-0.738,0.208,-0.6,-0.543,-0.645,-0.745,-0.681,-0.858,-1.22,-0.793,-0.72,-0.244,-0.464,-0.203,0.56
CCTACTGGGCCATGCAGAGGTCATTGATCATATG,2.63,3.58,4.68,3.51,-0.363,3.84,2.51,3.33,1.11,2.41,3.41,4.39,0.533,0.384,2.69,5,1.62,4.75,0.229,3.05
ATCTCTAGGTATGACTCAGTTCAGTGAAGAACGC,0.312,0.266,0.305,0.205,0.789,0.0186,0.264,0.0643,-0.0117,0.0715,0.262,0.638,0.456,1.61,0.371,0.877,1.49,0.389,0.624,0.243
TCTGCTAGGTCAACGATGGTCAGCTCATCTGCTA,3.56,2.79,0.0556,1.81,0.088,3.34,2.4,2.89,1.65,2.19,4,4.36,2.19,-0.236,1.9,1.71,-1.45,2.37,-0.783,4.05
TCTAGCAGGCCAGAGGGTCACGCAAGAGGTACGG,1.68,1.54,-0.618,1.93,-1.47,3.24,2.4,2.99,1.96,2.57,0.77,1.31,-0.82,-1.03,0.618,2.62,-0.51,3.55,-0.463,2.84
AGTTACGGGTCAACGAGGTTATAGCACGCGTATA,6.05,5.15,0.781,4.47,0.793,5.63,5.57,5.55,2.17,4.38,2.76,3.97,0.585,1.05,1.48,5.12,2.21,4.6,0.766,4.16
GCAGACAGCTGAAACGCAGGTAACTCAGGGTGGC,-0.689,-0.548,-0.369,-1.06,-1.49,-0.559,0.436,-0.461,-0.695,-0.928,-0.593,-0.619,-0.401,-0.834,-1.24,-0.942,-0.526,-0.648,-0.637,-0.402
AGAATGAGGTTAAGATCAGCGAAACAGAATACAT,2.2,1.69,-0.0518,1.54,-0.0572,3.72,2.3,2.38,0.794,1.74,1.69,2.37,1.19,0.858,-0.266,0.978,0.422,1.82,0.555,1.83
GCGACTGGCGCATCAGCAGGTTACCATAACTTAA,-0.425,-0.781,-0.313,-0.631,-1.19,-0.493,-0.0523,-0.785,-0.798,-0.75,-0.575,-0.748,-1.28,-1.31,-0.552,-0.518,-0.619,-0.34,-0.992,-1.03
TCTTGTTGATCAAGCAGGTTAAGAAAGCCTGAGT,0.36,0.33,-0.00348,0.357,-0.269,0.497,-0.685,1.11,2.49,1.96,1.34,0.182,-0.406,0.392,0.2,0.29,0.159,0.176,-0.0111,0.317
